Data from PubChem BioAssay AID1117359 (Southern Research Institute, 2015).
The campaign covered roughly 1,500 compounds. About 460 (31%) were called active. Not all results are given here. Potency and affinity values are given separately. Unmarked numbers belong to inactive results.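 Rule for the calls: active = viability at or below 80% at any tested concentration, marking the compound as toxic; inactive = the rest.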

Assay: THP-1 cell cytotoxicity, dose response, cytotoxicity control for Vif-APOBEC3G degradation inhibitor project, THP-1 cells (AID 1117359)
Details: THP-1 viability, CellTiter-Glo luminescence, 72 h; series mostly up to 40 µM; viability: at the top concentration

Structure (SMILES) | viability [%] | outcome
O=C(Nc1nnc(SCc2c(Cl)cccc2Cl)s1)c1cccc([N+](=O)[O-])c1 | 97.1 | –
O=C(OCC(=O)N1CCN(C(=O)c2ccco2)CC1)c1cc(-c2ccco2)nc2ccccc12 | 86.7 | –
Cc1ccc(N2CC(NC(=O)N3CCN(C(=O)c4ccco4)CC3)CC2=O)cc1 (stereo not given) | 85.7 | –
COc1cccc(CN2CCNC(=O)C2CC(=O)NCCn2nc(C)cc2C)c1OC (stereo not given) | 93.5 | –
Cc1ccccc1C(=O)NCC(=O)OC(C)C(=O)NC(C)CCc1ccccc1 (stereo not given) | 106 | –
O=C(Nc1nc(-c2ccco2)c(-c2ccco2)s1)C1CCC1 | 99.6 | –
c1ccc(CSc2nnc(-c3ccco3)c(-c3ccco3)n2)cc1 | 83.8 | –
CC(C)C[C@H](NC(=O)c1nc[nH]c1C(=O)N1CCN(c2ccccc2)CC1)C(=O)OC(C)(C)C | 85.4 | –
O=C(c1ccc2c(c1)[nH]c(=S)n1c3ccccc3nc21)N1CCN(c2cccc(Cl)c2)CC1 | 83.2 | –
Cc1cccc(N2CCN(CC(O)COc3ccc(Cl)cc3)CC2)c1 (stereo not given) | 96.6 | –
COc1ccccc1N1CCN(C(=O)C(F)F)CC1 | 90 | –
COc1cccc(=O)c2c(C)n(-c3ccc(C(=O)O)cc3)c(C)c12 | 105 | –
COc1cc(C(=O)Nc2ccc(N3CCCS3(=O)=O)cc2)c([N+](=O)[O-])cc1OC | 95.8 | –
CC(C)Cc1cc(C(=O)Nc2cccc(O)c2)no1 | 85.4 | –
COc1ccc(S(=O)(=O)N2CCOC2CNC(=O)C(=O)NCc2ccccn2)cc1 (stereo not given) | 80.3 | –
Cc1csc(=O)n1CC(=O)OCC(=O)c1ccc(Br)cc1 | 110 | –
O=C(O)/C=C/C(=O)NNc1ncnc2ccccc12 | 93.2 | –
C=CCn1c(SCC(=O)c2c(N)n(C)c(=O)n(C)c2=O)nnc1-c1ccccc1F | 80.2 | –
COc1ccc2c(=O)c3c(=O)n(-c4ccc(C)cc4)c(-c4ccccc4)nc3oc2c1 | 105 | –
COc1ccc(CNc2nc3ccccc3n2C)c(O)c1 | 81.6 | –
O=[N+]([O-])c1ccc(N/N=C/c2ccc(O)c(O)c2O)c(S(=O)(=O)N2CCOCC2)c1 | 88.3 | –
Cc1nnc(SCC(=O)N2CCN(c3ccccc3)CC2)n1C1CC1 | 111 | –
CCOC(CCNC(=O)c1cn(C)c(=O)c2c1c1ccccc1n2C)OCC | 87.9 | –
Oc1ccc(/C=C/c2cnccn2)cc1 | 103 | –
O=CN/C=C/c1cc(O)ccc1O | 93.7 | –
CC1CN(C(=O)COC(=O)Cc2ccc(Cl)cc2)CC(C)O1 (stereo not given) | 95.3 | –
CCN(CC(=O)Nc1c(F)cccc1F)C(=O)CSC(=S)N1CCCC1 | 106 | –
O=c1[nH]c2ccccc2c(O)c1-[n+]1ccccc1 | 105 | –

Structure (SMILES) | viability [%] | outcome
CCc1ccc2c(CN3CCC(C(=O)OC)CC3)cc(=O)oc2c1 | 101 | –
Cc1ccc(CNC(=O)COc2ccc3c(c2)CCC3)cc1 | 106 | –
CCn1c(SCC(=O)OC)nc2sc3c(c2c1=O)CCC3 | 91.2 | –
Cc1cc(SCC(=O)NCCCN2CCCC2=O)nc2ccccc12 | 108 | –
Cc1cc2c(c(=O)o1)C(c1ccc([N+](=O)[O-])o1)C(C#N)=C(N)O2 (stereo not given) | 106 | –
CC1CN(S(=O)(=O)c2cc(C(=O)NCc3ccncc3)ccc2Cl)CC(C)O1 (stereo not given) | 103 | –
CN(C)c1ccc(NC(=O)Nc2cccc(Cl)c2)cc1 | 84.4 | –
CCN(CC(=O)Nc1ccc(NC(C)=O)cc1)C(=O)C1CCCC1 | 121 | –
COC(=O)C1CCN(c2ccc([N+](=O)[O-])cc2)CC1 | 85.4 | –
C=CCc1c(C)nc2c(C(=O)O)cnn2c1C | 105 | –
CC1(C)CCC(=O)c2ccccc21 | 87.5 | –
O=S(=O)(O)c1cc(O)c2cc(Nc3ccccc3)ccc2c1 | 86 | –
Cn1cc(/C=C/C(=O)N2CCCC(C(=O)c3cccc(C(F)(F)F)c3)C2)cn1 (stereo not given) | 95.5 | –
CC1(C)C2CCC1(C)C(OC(=O)C[n+]1ccccc1)C2 (stereo not given) | 101 | –
O=C1C(Cl)=C(N2CCCCC2)C(=O)C(Cl)=C1c1cnc(N2CCCCC2)s1 | – | inactive
CN1CCN(C2=C(Cl)C(=O)C(c3cnc(N4CCCCC4)s3)=C(Cl)C2=O)CC1 | 100 | –
CN1CCN(S(=O)(=O)Cc2ccc(Cl)cc2)CC1 | 90.8 | –
CN(C)c1ncc(C2=C(Cl)C(=O)C(N3CCCC3)=C(Cl)C2=O)s1 | 89.6 | –
CCn1c(CNC(=O)Cc2ccc(OC)cc2)nnc1SCC(=O)Nc1ccc(C(=O)O)cc1 | 90 | –
Cc1cc(O)c(Oc2cc(C)cc(O)c2O)c(O)c1 | 99.7 | –
Cc1nc(NCc2ccccc2)c2cc[nH]c2n1 | 88.9 | –
COc1ccc2c(c1)n([O-])c1c([n+]2=O)CCC1 | 98.7 | –
CC(C)C(NC(N)=O)C(=O)NC1CCCCC1 (stereo not given) | 86.8 | –
CN(CC(=O)Nc1cccc(F)c1)C(=O)c1cc(-c2ccco2)nc2ccccc12 | 96.6 | –
CCc1ccccc1NNC(=O)CCc1ccccc1 | 90 | –
Cn1cnnc1SCC(=O)Nc1ncc([N+](=O)[O-])s1 | 96.2 | –
C=C(C)C(=O)Nc1cccc(C2=NOC3(C2)C[C@@H](C(N)=O)N(C(=O)CCCCC)C3)c1 (stereo not given in full) | 99.8 | –
